Results on two compounds are retold here after PubChem BioAssay AID720611 (Broad Institute, 2013).

The nature of this test: cytotoxicity in SNB-19 cells – cell-based, CellTiter-Glo ATP luminescence, 8-48 h, dry powder, mechanism study for HRAS target identification, late-stage follow-up (AID 720611). Particulars: SNB-19 viability; series mostly up to 35 µM.

SMILES strings stand for the structures. Results with a measured potency or affinity are listed apart. The source made the active and inactive calls.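 The calls were made as follows: active = viability loss with half-effect dose no higher than twice the top dose, at all three exposure times; inconclusive = exposure times disagree or give unclear fits; inactive = inactive at every exposure time.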

With `Cc1onc(C(=O)N2CCN(C(c3ccncc3)c3ccncc3)CC2)c1[N+](=O)[O-]`, the call was inactive.
As to `CCC(=O)N(c1ccc(OC)c(Cl)c1)C(C(=O)NCCc1ccccc1)c1cccs1` (configuration not stated), the result was inactive.
